Laboratory results reported in PubChem BioAssay (Tox21).
Results filed as inconclusive are left out. Values without a mark were called inactive. The call rests on the fitted dose curve; in most records, active means well fitted cell-killing curve with a large enough effect in the repeat runs; inconclusive means weak or mixed curves; inactive means flat fitted curve, though single readings scatter.

Test: qHTS RealTime-Glo MT Cell Viability Assay in HepG2 cells - 8 hour (AID 1224873); further: nearly all actives have a fitted effect of over 55% in size
Conditions: RealTime-Glo luminescence; series mostly up to 76.8 µM; viability change, negative = cytotoxic: at the top concentration
From the text: National Center for Advancing Translational Sciences [NCATS]
NIH Chemical Genomics Center [NCGC]
U.S. Environmental Protection Agency [EPA]
National Institutes of Environmental Health Sciences [NIEHS]
National Toxicology Program [NTP]
U.S. Food and Drug Administration [FDA]
Measure of cell viability is critical in the cell-base assay. Analysis of cell viability is necessary for the characterization of cell responses to cytotoxic drugs and environmental stress. A RealTime-Glo MT Cell Viability Assay to monitor cell viability in real time of continues cell culture during 40 hours of compound treatment was used to screen Tox21 10K library compounds in HepG2 cells. The RealTime-Glo MT Cell Viability Assay is a nonlytic, homogeneous, bioluminescent method to measure cell viability in real time using a simple, plate-based method. The assay involves adding NanoLuc luciferase and a cell-permeant prosubstrate to cells in culture. Viable cells reduce the proprietary prosubstrate to generate a substrate for NanoLuc luciferase. This substrate diffuses from cells into the surrounding culture medium, where it is rapidly used by the NanoLuc Enzyme to produce a luminescent signal. The signal correlates with the number of viable cells, making the assay well suited for cytotoxicity studies.
Tox21 Assay Protocol Summary:
The mixture of HepG2 cell suspension and reagents were dispensed at 600cells/6 ul/well in 1536-well tissue culture treated black solid bottom plates using a Multidrop dispenser. After the assay plates were incubated at a 37 C/5% CO2 incubator for 5 hours, 23 nL of compounds dissolved in DMSO, positive and negative controls was transferred to the assay plate by a pintool work station. The plates were incubated at 37 C for 40 hours. The luminescence intensity were measured at 0h, 8h, 16h, 24h, 32h and 40h time points using ViewLux plate reader during compound treatment.
On the % scale 0 is the no-effect control and ±100 the full control effect.

Compound	viability change, negative = cytotoxic
COc1ccc(C(=O)Nc2ccccc2)cc1[N+](=O)[O-]	-13.9%
C1CCN(CN2CCCCC2)CC1	-0.14%
CCCCOc1ccc(N)cc1	2.12%
Oc1ccc(Oc2ccccc2)cc1	-12.7%
C=C(C)C(=O)OCCCCCCCCCCOC(=O)C(=C)C	-0.686%
C[C@H]1C[C@H]2[C@@H]3CCC4=CC(=O)C=C[C@]4(C)[C@@]3(F)[C@@H](O)C[C@]2(C)[C@@]1(O)C(=O)COP(=O)(O)O	-0.362%
O=C(O)c1ccc(O)c(O)c1	1.92%
CC(=O)c1cccnc1	0.43%
CC(C)=CCC/C(C)=C/C=N/O	-0.361%
O=C(O)c1ccc2c(c1)nc(C(=O)NC1CCN(C3CC3)CC1)n2Cc1cc(-c2ccc(Cl)s2)on1	-2.47% [at 15.8 µM]
CCCOC(C)=O	1.39%
O=C1C=CCCC1	-0.0743%
O=c1c2ccccc2oc2ccccc12	-0.665%
N#C[C@@H]1CC(F)(F)CN1C(=O)CNC1CC2CCC(C1)N2c1ncccn1 (stereo not given in full)	0.123%
CC(C)(C)c1cc(C=O)cc(C(C)(C)C)c1O	-1.32% [at 35.3 µM]
CC(C)CCCCCOC(=O)CS	-4.17%
O=C(OCCCCCOC(=O)c1ccccc1)c1ccccc1	-14.9%
CCC1=C(C)CN(C(=O)NCCc2ccc(S(=O)(=O)NC(=O)NC3CCC(C)CC3)cc2)C1=O (stereo not given)	-5.23% [at 35.3 µM]
CCC[Si](OC)(OC)OC	5.96%
CCCCCCCCCCCCSC#N	-5.79%

Compound	viability change, negative = cytotoxic
Cc1cc(N)n(-c2ccccc2)n1	-2.97%
O=C(c1ccco1)N1CCNCC1	3.92% [at 35.3 µM]
CC(=O)Nc1ccn(C2COC(COC(=O)c3ccccc3)O2)c(=O)n1 (stereo not given)	-2.67% [at 35.3 µM]
CCn1nc(Cc2ccccc2)cc1C1CCN(C[C@H]2C[C@H](N(C)[C@@H](C(=O)O)C(C)C)C[C@@H]2c2cccc(F)c2)CC1	-2.94%
CO[C@@H]1COCC[C@@H]1N[C@@H]1CC[C@@](C(=O)N2CCc3ncc(C(F)(F)F)cc3C2)(C(C)C)C1	-0.081%
C(/C=C/C=C/Nc1ccccc1)=Nc1ccccc1	-3.84%
CCc1ccc(C(=O)C(C)CN2CCCCC2)cc1 (stereo not given)	-6.05% [at 35.3 µM]
O=[N+]([O-])c1ccc(Cl)cc1Cl	0.263%
COC(=O)C(C)(C)C	0.332%
CCc1cnc(C(=O)O)c(C(=O)O)c1	0.567%
O=C(NC1CCN(CCc2c[nH]c3ccccc23)CC1)c1ccccc1	-3.1% [at 35.3 µM]
COc1cc(CNC(=O)CCCC/C=C/C(C)C)ccc1O	-5.94%
O=C(O)c1cc(C(=O)O)c(C(=O)O)cc1C(=O)O	6.07%
O=C(OC1C[C@H]2CC[C@@H](C1)[N+]21CCCC1)C(O)(c1ccccc1)c1ccccc1 (stereo not given in full)	6.6% [at 35.3 µM]
O=C(O)CNc1ccccc1	6.06%
FC1(F)C(F)(F)C(F)(F)C2(F)C(F)(C1(F)F)C(F)(F)C(F)(F)C1(F)C(F)(F)C(F)(F)C(F)(F)C(F)(F)C12F (stereo not given)	4.39%
Cc1ccc(Cl)c(OCC(O)CNC(C)(C)C)c1 (stereo not given)	0.193% [at 35.3 µM]
O=C(O)c1cccc(C(=O)O)c1C(=O)O	-0.124%
OCCOc1cccc(OCCO)c1	3.44%
O=C(Cl)c1cc(Cl)cc(Cl)c1	-5.33%
